This note sets out measurements from article PMC4336329 (PLoS ONE, 2015).

SMILES strings stand for the structures. Among all 310,000 compounds or so, about 14,000 (4.5%) showed an effect of 50% or more. Effects have a minus sign here. This is one part of a sample in which strong results are shown more often than they occur.
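Further: peak tail current of the secondary pulse compared with the same well before compound.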

The assay deals with human ether-à-go-go-related gene (hERG) potassium channel (human, UniProt Q12809). Nature of the assay: primary screen, population patch clamp on CHO cells stably expressing hERG; higher = less effect of the substance.
Sequence of human ether-à-go-go-related gene (hERG) potassium channel (Q12809 whole entry, looked up): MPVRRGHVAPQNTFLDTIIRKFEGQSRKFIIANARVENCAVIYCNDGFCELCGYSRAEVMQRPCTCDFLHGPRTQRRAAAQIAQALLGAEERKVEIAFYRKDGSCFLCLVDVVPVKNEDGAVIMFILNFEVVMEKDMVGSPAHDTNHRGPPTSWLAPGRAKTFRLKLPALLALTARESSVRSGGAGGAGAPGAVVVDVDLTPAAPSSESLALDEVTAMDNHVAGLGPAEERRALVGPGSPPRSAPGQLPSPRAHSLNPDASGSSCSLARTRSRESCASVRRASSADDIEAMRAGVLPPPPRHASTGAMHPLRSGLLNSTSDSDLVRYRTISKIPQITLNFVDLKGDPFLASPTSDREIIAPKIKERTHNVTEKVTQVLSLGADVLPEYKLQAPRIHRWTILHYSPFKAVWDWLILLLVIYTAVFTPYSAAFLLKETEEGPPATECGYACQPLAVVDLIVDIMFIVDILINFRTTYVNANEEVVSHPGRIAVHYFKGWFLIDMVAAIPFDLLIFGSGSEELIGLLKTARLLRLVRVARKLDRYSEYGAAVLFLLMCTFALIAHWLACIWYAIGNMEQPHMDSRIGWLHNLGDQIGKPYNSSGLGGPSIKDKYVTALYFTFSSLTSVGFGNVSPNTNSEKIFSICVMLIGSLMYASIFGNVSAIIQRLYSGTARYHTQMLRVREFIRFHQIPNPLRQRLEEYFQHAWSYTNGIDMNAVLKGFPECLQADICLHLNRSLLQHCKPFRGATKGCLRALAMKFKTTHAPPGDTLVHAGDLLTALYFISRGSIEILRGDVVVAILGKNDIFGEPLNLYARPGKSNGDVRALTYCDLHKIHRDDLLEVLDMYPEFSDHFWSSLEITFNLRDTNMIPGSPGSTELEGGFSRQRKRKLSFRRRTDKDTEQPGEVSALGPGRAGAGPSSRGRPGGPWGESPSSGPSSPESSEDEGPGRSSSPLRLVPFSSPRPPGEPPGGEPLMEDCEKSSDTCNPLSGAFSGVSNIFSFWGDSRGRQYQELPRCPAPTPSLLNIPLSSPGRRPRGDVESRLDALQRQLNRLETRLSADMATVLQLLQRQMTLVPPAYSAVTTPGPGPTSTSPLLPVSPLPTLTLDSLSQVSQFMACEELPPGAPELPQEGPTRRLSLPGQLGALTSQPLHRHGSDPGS
Consider `CC(C(=O)Nc1ccc(C#N)cc1)N(C)CC(=O)Nc1ccccc1Br` (stereo not drawn), for which the “hERG current change (%, negative = inhibition) at 10uM” value came out at -17%.
In the case of `CCC(C)(C)NC(=O)C(c1ccc(OC)cc1)N(C(=O)CCC(=O)Nc1cc(C)on1)c1ccc(OC)c(OC)c1` (stereo not drawn), the “hERG current change (%, negative = inhibition) at 10uM” value was 3.38%.
Next, `Cc1cc(C)cc(C(=O)N2CCN=C2SCc2ccc([N+](=O)[O-])cc2)c1`: -23.5%; `COc1ccc(S(=O)(=O)N2CCN(CCc3ccccc3)CC2)c(OC)c1`: -25.6%; `O=C(NCc1ccc2c(c1)OCO2)C1CC(=O)N(CCc2ccc(Cl)cc2)C1` (stereo not drawn): -54.1%.
For `CCCCN(Cc1cccs1)S(=O)(=O)c1ccc(-c2ccc(=O)[nH]n2)s1` the value was -3.4%; for `CCCCCCn1c(NCC)nc2c1c(=O)[nH]c(=O)n2C`, -14.7%.
For the compound `Cc1c(C(=O)N2CCN(C(=O)c3ccccc3)CC2)oc2ccc(F)cc12`, the “hERG current change (%, negative = inhibition) at 10uM” value is -44.8%.
Next, `O=C(NC1CCCC1)c1cc(-c2ccc(Cl)cc2Cl)on1`: 7.16%; `N=c1c(C(=O)NCc2ccc(F)cc2)cc2c(=O)n3ccccc3nc2n1Cc1cccnc1`: -76.2%.
For `Cc1cccc([C@@H]2C[C@H]3CN(Cc4cccc(Cl)c4)C(=O)[C@]34CCCN24)n1` the value was -55%; for `CCn1c(SCC(=O)Nc2cc(C)nn2-c2ccccc2)nnc1-c1cccs1`, -12.9%.
Next, `O=C1C2C3C=CC(C4CC34)C2C(=O)N1CCc1ccccc1` (stereo not drawn): 3.23%; `COC(=O)c1ccc(CN2CCC(CO)(Cc3ccc(OC)cc3)CC2)cc1`: -66.1%.
As to `CN1CCN(c2nc3c(c(=O)n(C)c(=O)n3C)n2Cc2ccc(Cl)cc2)CC1`, the “hERG current change (%, negative = inhibition) at 10uM” value is listed as -39.5%.
Next, `Cn1c(SCC(=O)NCCN2C(=O)CSC2=O)nc2ccccc2c1=O`: -2.05%.
Next, `COc1ccc(-n2c(C)c([N+](=O)[O-])c3ccc(O)c(CN(C)C)c32)cc1`: -57.6%; `CS(=O)(=O)Nc1ccc(C(=O)Nc2ccc(S(=O)(=O)N3CCCCC3)cc2)cc1`: -13.8%; `O=C(OCC(O)COc1ccccc1)c1ccc([N+](=O)[O-])cc1` (stereo not drawn): -7.79%.
Next, `CC(NC(=O)COc1ccc(S(=O)(=O)N2CCOCC2)cc1)c1ccccc1` (stereo not drawn): -4.63%; `COc1ccc(NC(=O)CN2CCN(S(=O)(=O)N3CCCCCC3)CC2)cc1`: -71.7%; `COc1ccc(S(=O)(=O)NCC2CCCN(C(=O)CCC(F)(F)F)C2)cc1` (stereo not drawn): 2.06%.
Turning to `Cc1ccc(OCC(=O)N(Cc2ccco2)C2CCS(=O)(=O)C2)cc1C` (stereo not drawn), the “hERG current change (%, negative = inhibition) at 10uM” value is given as -38.8%.
For `Cc1ccc(-n2c(SCn3nnc4ccccc4c3=O)nnc2-c2cccnc2)c(C)c1` the value was -39.3%; for `Cc1cc(C)n(CC(O)COc2ccccc2C(=O)Nc2ccccc2)n1` (stereo not drawn), -26.1%.
For `Brc1ccc(CN2CCSCC2)cc1` the value was -65.1%.
Regarding `O=C(CN1N=C(c2ccccc2)CCC1=O)NCCCN1CCc2ccccc2C1`, the “hERG current change (%, negative = inhibition) at 10uM” value is -49.6%.
For `CN(C)S(=O)(=O)N1CCN(CC(O)COc2ccc3cc(Br)ccc3c2)CC1` (stereo not drawn) the value was -25.6%; for `COc1ccccc1NS(=O)(=O)c1cccc(C(=O)NN)c1`, -5.56%; for `COc1ccccc1C(=O)Nc1cc(C)on1`, 7.07%.
Next, `CC(C)(C)N(NC(=O)OCc1ccccc1)C(=O)c1ccccc1Cl`: -17.5%; `Cc1ccc2c(C)c(C(=O)N(Cc3cccs3)C3CCS(=O)(=O)C3)oc2c1` (stereo not drawn): -20.8%; `COC1CCCCC1NCCc1ccccc1.O=C(O)C(=O)O` (stereo not drawn): -0.725%.
`COc1cc(C(C)=O)ccc1OCC(=O)Nc1ccc(C)c(S(=O)(=O)N2CCCCCC2)c1`: the “hERG current change (%, negative = inhibition) at 10uM” value is given as -26.3%.
For `COc1ccc(NC(=O)CCN2CCN(C/C=C/c3ccccc3)CC2)cc1` the value was -77.3%.
For `CCOC(=O)c1c(CSc2ccccc2)n(C)c2ccc(O)c(CN3CCN(C)CC3)c12` the value was -22.6%.
For `COc1ccc(N2CCN(C(=O)COC(=O)CNC(=O)c3cccc(OC(F)F)c3)CC2)cc1` the value was -43.7%; for `N#Cc1ccc(CN2CCN(CC(=O)Nc3ccccc3C(=O)NC3CC3)CC2)cc1`, -77.9%; for `COc1cc2nc(N3CCN(C(=O)[C@H]4COc5ccccc5O4)CC3)nc(N)c2cc1OC`, -37.7%.
Turning to `CC1(C)CC2CC(C)(CN2C(=O)c2ccccc2)C1` (stereo not drawn), the “hERG current change (%, negative = inhibition) at 10uM” value was found to be 8.08%.
Next, `O=C(NC1C2CC3CC(C2)CC1C3)c1ccc(N2CCNCC2)c([N+](=O)[O-])c1` (stereo not drawn): -18%; `Cl.Oc1cccc(C(O)CNCc2ccc(OCc3ccc(Cl)cc3Cl)cc2)c1` (stereo not drawn): 7.89%; `CC(C)(C)n1ncc2c(=O)n(CC(=O)c3ccccc3)cnc21`: -10.4%.
Regarding `CCOC(=O)c1sc2nc(C)nc(NC3CCC(O)CC3)c2c1C` (stereo not drawn), the “hERG current change (%, negative = inhibition) at 10uM” value stood at 2.9%.
Next, `CCOc1ccc(NC(=O)Nc2cc(C(=O)O)ccc2N2CC3CC(C2)c2cccc(=O)n2C3)cc1` (stereo not drawn): 12.4%; `COc1ccc(N2CCN(C(=O)c3cc4c(C)nc5ccccc5c4o3)CC2)cc1`: -47%; `Cn1c(=O)c2c(nc(SCCN3CCCCC3)n2Cc2ccc(Cl)cc2)n(C)c1=O`: -72.3%.
For `CCCCCCCNC(=O)CC(NS(=O)(=O)c1ccc(NC(C)=O)cc1)C(C)C` (stereo not drawn) the value was 3.19%; for `Cc1ccc(CNC(=O)CCC(=O)N2CC(C)Oc3ccccc32)cc1` (stereo not drawn), -28%; for `CC(C)(C)NS(=O)(=O)c1ccc(OCC(=O)NCCC2=CCCCC2)cc1`, -14.1%.
Next, `COc1cc(NC(=O)COC(=O)CCCC2=NS(=O)(=O)c3ccccc3N2)cc(OC)c1`: 14.4%.
In the case of `CC1CCCCN1C(=O)COC(=O)c1cccc(NS(=O)(=O)c2ccccc2)c1` (stereo not drawn), the “hERG current change (%, negative = inhibition) at 10uM” value was 0.629%.
Next, `CCCn1c(=N)c(S(=O)(=O)c2ccc(F)cc2)cc2c(=O)n3cccc(C)c3nc21`: -4.16%.
On to `COc1ccc(CNC(=O)COc2ccc(OC)cc2)cc1`, for which the “hERG current change (%, negative = inhibition) at 10uM” value is listed as 13.8%.
